First the molecules themselves.
B1: d8r1_design_ppi_1130_dldesign_0_cycle0_af2pred (protein)
chain: SAEEAEKAAKELIELAKKAAEDPSYIPEAAALAAKHIGTPEARTALAEAIKILMQKSPELAKQFLAAFSAALAALRAAA
B2: d8r1_design_ppi_638_dldesign_0_cycle1_af2pred (protein)
chain: GDARALRRAADNLARRALEELAAQTATAARAAEVAALLEAGRTEGAAKLAEAAALAAADPLLARAGAYLAAAADFLALAEREE
B3: d8r1_design_ppi_877_dldesign_0_cycle1_af2pred (protein)
chain: ALAAEAAAAIAKARELLKEIKETGKESKSESVRRFAEGVARKVQALIDQAEAAAADPATALALAKAALKLAEEGLAAVKTLKKAYEE
B4: d8r1_design_ppi_423_dldesign_0_cycle1_af2pred (protein)
chain: DESDKNMELLTKAGAATSELVAKARADAKAAAAEGPEAVKAVAEEHSAKIKEVAEKLGKESSKSASFKGLIETATKTIKAYADAVVA
B5: d8r1_design_ppi_1244_dldesign_0_cycle1_af2pred (protein)
chain: EEEAEKERERYEKAYYFAKAAIAAASSGLPAAVAAAKAFLQKAGEEIPEFLPAAKAATTAAEITAVATKVAAYAAAKIS
B6: d8r1_design_ppi_623_dldesign_0_cycle1_af2pred (protein)
chain: AAAAAAADAAAAALLDAAAAAAKAAVELTPEEAAAVLGAIAAAAATALALAKDPAAKAKLLATASEVANTAAQNLSQAVRREEE
B7: d8r1_design_ppi_146_dldesign_0_cycle1_af2pred (protein)
chain: YAQKIREAAEKLKSPEKKATLNAFADIAAKLEAEAKKAAAKDPAEGAKKLTAAKNLAAGALKLAEAKKEEE
B8: d8r1_design_ppi_573_dldesign_0_cycle1_af2pred (protein)
chain: SAEQAALEAKAKEAALKAWEAAKQYKKTGYQEFKDAAKEYAYAAIAYFRGDTAAGKKYRDAADKLWAKAQAIAAA
B9: d8r1_design_ppi_855_dldesign_0_cycle1_af2pred (protein)
chain: GTGKNLIKVLETSAEKTAALAAELAPDPAAATALADAFEASAKGFAAIAKELGTEAEVKPAAEKAIKKVRDALDKALAAAAA
B10: d8r1_design_ppi_307_dldesign_0_cycle1_af2pred (protein)
chain: MMEEAEKIAEEAKKTADELLAQAKKGDPKPYVNQGFAELNKLLQEAAKLSPEAAEKVKEVLAEFRKQASKILDS
B11: d8r1_design_ppi_1104_dldesign_0_cycle1_af2pred (protein)
chain: DDLLKQAQATLKQAAALAATVSLAAASDFNAAMFLMRNPKNIPQAIKYAQQGAALAAASAKAPQIKALADEAVKLMKALAKAAAA
B12: d8r1_design_ppi_1260_dldesign_0_cycle1_af2pred (protein)
chain: MTAEEALAEMEKLTKEMKEVSPLAGNAMEAHLNKAKELVAAVAAEDPEKAAEVAAKSYEQAKALYKAMKEMIEEEKKEKELA
B13: d8r1_design_ppi_1130_dldesign_0_cycle1_af2pred (protein)
chain: SMEEAEKAAKEIIELAKKAAEDPSYIDELAALAAKYIGSPEAKEALAEAIKILSKKSPELAKQFLAKYSAALAALRAAA
B14: d8r1_design_ppi_307_dldesign_0_cycle0_af2pred (protein)
chain: EEARAEALAAEAAATAAALLAAARATDPRADIAAGAAALTAAAREAAALSPAAAAKVRAVIATFMAEALKLMDS
B15: d8r1_design_ppi_128_dldesign_0_cycle1_af2pred (protein)
chain: AQLEQIKAQAKKEIEEALEYAKKAKTDPSYLAKALGHLNKASQLAKQLPNAEEVKAEIDKAISAAIAGDYETVKKEAEEAIKLLEKD
B16: d8r1_design_ppi_479_dldesign_0_cycle0_af2pred (protein)
chain: EELAKEARELAKRGIEDPEKAPEAGRKIAELAAKAVAEGDSEAAAEAVAELTRLHKANPEAGREALILMAQKIAKVAREK
B17: d8r1_design_ppi_987_dldesign_0_cycle0_af2pred (protein)
chain: QAVLDKANELLAKAMKLFGKLSPENYAAALAAADAAIAAAKELQKEDPELGAALLASAEALKAAIKAKAA
B18: d8r1_design_ppi_997_dldesign_0_cycle1_af2pred (protein)
chain: ALSDAQSFVKAAKAAAEKAKELAKKDPEVAAKAVETAKKLAEAAVKASPEAKPQAEEAKKLAEEAKKVVEEAKKKAA
B19: d8r1_design_ppi_408_dldesign_0_cycle1_af2pred (protein)
chain: ASAEAKKKALELIKKAVALTSQGLAKGDKALVKKGLEYAKKAKEEAAKSADAATLLKAVDNVEAMAKTVLDAL

Chain of PDL1, Q9NZQ7 (Q9NZQ7 whole entry): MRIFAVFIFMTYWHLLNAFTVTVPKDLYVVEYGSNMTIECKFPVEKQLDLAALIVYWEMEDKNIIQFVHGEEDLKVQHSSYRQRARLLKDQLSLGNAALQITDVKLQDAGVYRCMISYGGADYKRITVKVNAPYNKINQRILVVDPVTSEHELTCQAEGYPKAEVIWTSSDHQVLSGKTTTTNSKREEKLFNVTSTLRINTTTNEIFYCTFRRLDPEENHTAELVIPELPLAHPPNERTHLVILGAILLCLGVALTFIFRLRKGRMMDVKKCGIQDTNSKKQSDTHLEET

This test has as its target PDL1, Q9NZQ7.
Regarding B1, the “binding in a display sort” value was “not found (inactive)”.
On to B2, for which the “binding in a display sort” value was “not found (inactive)”.
For B3, the “binding in a display sort” value is “not found (inactive)”.
Then B4, with “not found (inactive)”.
In the case of B5 it was “not found (inactive)”.
In the case of B6 it was “not found (inactive)”; in that of B7, “not found (inactive)”; in that of B8, “binds (active)”.
On to B9, for which the “binding in a display sort” value is “not found (inactive)”.
Then B10, with “not found (inactive)”.
As to B11, the “binding in a display sort” value was “not found (inactive)”.
Then B12, with “not found (inactive)”; and B13, with “not found (inactive)”.
As for B14, the “binding in a display sort” value was “not found (inactive)”.
In the case of B15, the “binding in a display sort” value is “not found (inactive)”.
Then B16, with “not found (inactive)”.
For the molecule B17, the “binding in a display sort” value is “not found (inactive)”.
In the case of B18 it was “not found (inactive)”; in that of B19, “not found (inactive)”.

The values are drawn from PMC13494018.
